Measured values from the supplement of paper PMC12067093, “Discovery and optimisation of a covalent ligand for TRIM25 and its application to targeted protein ubiquitination” (Chemical Science, 2025).
About 21,000 targets were measured; listed, in parts, are those with the largest changes and a random draw of the rest.

Compound: CC1Cc2ccccc2N1C(=O)C1CCCN(C1)C(=O)CCl (mixture of isomers) [TRIM25 ligand 11 (diastereomer mixture)]
Assay: probe-labelled cysteine peptide fold change vs DMSO (competition) (log2 fold change); higher = less target engagement (more negative = stronger competition)
Details: 10 µM; THP-1; incubation time: 4 h
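Also: competitive chemoproteomic profiling in live THP-1 cells with an iodoacetamide desthiobiotin (IA-DTB) probe, comparing probe-labelled peptide intensities in compound-treated cells against DMSO-treated controls.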

UniProt Q15276, sequence (Q15276 whole entry, looked up): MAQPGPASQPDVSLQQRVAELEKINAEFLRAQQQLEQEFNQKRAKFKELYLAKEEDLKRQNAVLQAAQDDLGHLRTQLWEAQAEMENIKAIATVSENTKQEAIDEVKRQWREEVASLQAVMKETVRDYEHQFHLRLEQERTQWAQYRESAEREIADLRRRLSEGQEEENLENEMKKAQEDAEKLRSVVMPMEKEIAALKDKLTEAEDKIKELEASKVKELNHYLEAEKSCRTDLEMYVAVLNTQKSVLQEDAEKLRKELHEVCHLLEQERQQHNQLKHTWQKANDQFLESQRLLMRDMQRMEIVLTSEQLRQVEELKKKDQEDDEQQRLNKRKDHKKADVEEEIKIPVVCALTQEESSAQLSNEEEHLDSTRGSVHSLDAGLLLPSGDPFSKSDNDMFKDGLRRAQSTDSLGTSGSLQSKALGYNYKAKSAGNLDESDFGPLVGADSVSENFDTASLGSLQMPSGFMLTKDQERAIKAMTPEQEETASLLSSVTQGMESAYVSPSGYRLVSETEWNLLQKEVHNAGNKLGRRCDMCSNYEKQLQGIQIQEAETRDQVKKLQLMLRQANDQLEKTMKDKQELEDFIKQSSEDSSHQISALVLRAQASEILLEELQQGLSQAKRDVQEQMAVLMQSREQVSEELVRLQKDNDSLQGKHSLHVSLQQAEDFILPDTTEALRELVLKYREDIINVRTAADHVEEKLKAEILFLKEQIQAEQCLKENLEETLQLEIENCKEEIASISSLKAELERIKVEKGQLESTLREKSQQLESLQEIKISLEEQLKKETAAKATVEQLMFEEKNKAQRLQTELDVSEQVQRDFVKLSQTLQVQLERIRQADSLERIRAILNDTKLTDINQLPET
UniProt Q15008, sequence (Q15008 whole entry, looked up): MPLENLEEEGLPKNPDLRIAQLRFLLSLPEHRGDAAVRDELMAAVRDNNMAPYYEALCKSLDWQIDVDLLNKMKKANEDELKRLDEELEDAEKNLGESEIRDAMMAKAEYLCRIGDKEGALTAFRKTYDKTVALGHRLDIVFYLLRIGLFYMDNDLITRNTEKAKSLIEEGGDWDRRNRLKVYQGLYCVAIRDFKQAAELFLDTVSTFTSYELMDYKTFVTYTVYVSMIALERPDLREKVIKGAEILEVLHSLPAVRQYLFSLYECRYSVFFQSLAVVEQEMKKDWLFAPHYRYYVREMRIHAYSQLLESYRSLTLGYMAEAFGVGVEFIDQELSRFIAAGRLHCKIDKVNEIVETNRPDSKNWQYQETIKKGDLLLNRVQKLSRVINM
UniProt Q86YV0, sequence (Q86YV0 whole entry, looked up): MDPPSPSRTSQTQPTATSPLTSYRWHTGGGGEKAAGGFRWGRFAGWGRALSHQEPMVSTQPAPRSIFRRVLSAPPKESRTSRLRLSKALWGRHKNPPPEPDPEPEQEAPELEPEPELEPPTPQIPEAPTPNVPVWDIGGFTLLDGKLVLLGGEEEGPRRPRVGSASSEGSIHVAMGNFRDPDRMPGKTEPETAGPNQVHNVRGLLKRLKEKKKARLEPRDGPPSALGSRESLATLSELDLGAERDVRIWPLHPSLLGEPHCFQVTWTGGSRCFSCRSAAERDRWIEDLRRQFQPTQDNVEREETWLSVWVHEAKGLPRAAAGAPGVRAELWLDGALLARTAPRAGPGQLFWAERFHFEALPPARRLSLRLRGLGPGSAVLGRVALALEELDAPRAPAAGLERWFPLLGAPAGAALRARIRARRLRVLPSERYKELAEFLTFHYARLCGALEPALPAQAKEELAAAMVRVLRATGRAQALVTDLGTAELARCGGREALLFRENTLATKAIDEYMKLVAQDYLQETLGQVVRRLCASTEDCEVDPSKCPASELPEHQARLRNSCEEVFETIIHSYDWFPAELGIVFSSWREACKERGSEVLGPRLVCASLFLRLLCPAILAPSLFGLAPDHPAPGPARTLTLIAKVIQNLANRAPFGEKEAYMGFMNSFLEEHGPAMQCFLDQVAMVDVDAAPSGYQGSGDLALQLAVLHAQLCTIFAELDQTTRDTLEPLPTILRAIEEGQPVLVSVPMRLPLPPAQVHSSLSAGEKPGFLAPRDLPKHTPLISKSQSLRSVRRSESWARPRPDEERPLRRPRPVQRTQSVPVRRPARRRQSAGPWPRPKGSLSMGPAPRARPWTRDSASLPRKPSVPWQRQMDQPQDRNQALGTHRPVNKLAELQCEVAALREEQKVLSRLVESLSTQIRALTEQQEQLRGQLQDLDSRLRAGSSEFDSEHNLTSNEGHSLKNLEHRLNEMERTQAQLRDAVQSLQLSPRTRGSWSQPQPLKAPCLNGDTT
UniProt Q9UBS8, sequence (Q9UBS8 whole entry, looked up): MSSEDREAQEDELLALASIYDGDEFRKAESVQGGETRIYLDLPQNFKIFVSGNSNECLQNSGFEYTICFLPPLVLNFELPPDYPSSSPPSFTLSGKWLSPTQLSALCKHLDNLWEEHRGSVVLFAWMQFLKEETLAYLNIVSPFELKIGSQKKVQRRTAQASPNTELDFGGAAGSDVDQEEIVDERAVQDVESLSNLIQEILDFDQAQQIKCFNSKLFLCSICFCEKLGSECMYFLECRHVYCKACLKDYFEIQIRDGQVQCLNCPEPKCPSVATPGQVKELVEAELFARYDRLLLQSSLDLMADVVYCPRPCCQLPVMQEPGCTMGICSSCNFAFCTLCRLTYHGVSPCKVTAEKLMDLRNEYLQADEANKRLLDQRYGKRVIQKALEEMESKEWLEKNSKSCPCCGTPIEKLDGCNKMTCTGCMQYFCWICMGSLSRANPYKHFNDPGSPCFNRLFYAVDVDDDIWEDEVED
UniProt Q3YEC7, sequence (Q3YEC7 whole entry, looked up): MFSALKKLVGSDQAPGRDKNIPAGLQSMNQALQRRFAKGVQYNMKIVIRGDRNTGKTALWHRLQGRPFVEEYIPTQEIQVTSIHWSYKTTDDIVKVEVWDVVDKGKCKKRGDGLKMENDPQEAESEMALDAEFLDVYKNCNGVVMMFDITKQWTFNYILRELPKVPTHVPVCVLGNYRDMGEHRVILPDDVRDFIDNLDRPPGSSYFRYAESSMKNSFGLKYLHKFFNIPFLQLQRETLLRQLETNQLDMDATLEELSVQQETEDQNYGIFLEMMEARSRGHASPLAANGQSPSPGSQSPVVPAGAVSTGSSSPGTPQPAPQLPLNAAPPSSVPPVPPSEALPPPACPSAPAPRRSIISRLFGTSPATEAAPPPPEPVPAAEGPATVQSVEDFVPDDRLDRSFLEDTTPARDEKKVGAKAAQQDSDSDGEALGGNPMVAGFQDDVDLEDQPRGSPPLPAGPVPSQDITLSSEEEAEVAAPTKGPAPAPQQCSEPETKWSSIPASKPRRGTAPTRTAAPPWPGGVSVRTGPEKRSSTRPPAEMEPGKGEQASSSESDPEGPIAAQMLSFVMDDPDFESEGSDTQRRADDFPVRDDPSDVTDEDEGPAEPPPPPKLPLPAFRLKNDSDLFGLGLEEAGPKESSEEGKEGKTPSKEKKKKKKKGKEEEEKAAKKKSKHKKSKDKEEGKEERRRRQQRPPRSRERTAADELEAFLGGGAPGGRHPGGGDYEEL
UniProt O60216, sequence (O60216 whole entry, looked up): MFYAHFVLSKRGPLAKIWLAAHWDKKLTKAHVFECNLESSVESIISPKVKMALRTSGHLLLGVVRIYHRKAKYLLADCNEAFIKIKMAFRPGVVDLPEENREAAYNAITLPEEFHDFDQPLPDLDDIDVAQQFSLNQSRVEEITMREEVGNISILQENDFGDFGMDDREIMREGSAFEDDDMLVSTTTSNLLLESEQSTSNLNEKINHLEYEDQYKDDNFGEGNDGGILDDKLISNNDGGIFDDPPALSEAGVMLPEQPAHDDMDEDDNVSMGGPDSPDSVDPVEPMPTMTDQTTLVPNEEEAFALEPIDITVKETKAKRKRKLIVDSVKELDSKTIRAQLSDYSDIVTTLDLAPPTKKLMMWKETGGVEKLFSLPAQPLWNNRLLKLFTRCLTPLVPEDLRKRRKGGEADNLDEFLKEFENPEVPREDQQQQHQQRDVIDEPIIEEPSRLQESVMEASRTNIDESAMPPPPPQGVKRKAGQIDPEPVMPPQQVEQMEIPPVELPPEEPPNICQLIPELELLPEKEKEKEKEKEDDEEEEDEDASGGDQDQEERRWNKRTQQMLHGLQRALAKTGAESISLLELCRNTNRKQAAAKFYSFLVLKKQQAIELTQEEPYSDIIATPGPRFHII
UniProt P84095, sequence (P84095 whole entry, looked up): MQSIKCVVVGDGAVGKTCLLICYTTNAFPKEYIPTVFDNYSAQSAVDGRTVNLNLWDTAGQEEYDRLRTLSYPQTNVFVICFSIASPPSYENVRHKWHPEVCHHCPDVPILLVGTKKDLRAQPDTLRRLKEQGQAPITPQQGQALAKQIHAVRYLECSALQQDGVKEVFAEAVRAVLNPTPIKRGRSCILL
UniProt P62834, sequence (P62834 whole entry, looked up): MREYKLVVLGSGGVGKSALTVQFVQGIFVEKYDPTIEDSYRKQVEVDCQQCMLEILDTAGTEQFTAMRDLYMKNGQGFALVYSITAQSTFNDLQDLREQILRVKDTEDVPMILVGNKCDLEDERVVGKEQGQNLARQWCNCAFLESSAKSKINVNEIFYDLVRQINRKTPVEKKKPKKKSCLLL
UniProt Q9NW64, sequence (Q9NW64 whole entry, looked up): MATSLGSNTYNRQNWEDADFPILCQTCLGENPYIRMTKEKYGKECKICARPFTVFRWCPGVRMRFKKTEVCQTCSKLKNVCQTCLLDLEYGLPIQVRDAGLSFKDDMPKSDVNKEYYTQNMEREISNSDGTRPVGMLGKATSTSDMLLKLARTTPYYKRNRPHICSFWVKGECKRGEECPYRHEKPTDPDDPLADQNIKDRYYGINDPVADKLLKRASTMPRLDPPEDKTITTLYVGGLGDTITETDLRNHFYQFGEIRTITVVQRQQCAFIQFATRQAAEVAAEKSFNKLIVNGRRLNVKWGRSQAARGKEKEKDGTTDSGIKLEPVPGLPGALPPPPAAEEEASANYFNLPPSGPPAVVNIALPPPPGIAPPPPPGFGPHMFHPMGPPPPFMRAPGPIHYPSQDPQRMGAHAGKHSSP

Target	probe-labelled cysteine peptide fold change
RNF14_Q9UBS8_350_LTYHGVSPCK (UniProt Q9UBS8)	0.114
RABL6_Q3YEC7_172_VPTHVPVCVLGNYR (UniProt Q3YEC7)	0.0329
PSMD6_Q15008_188_VYQGLYCVAIR (UniProt Q15008)	-0.0246
RAB3GAP1_Q15042_783_HLLPCVIHAAVLK (UniProt Q15042)	-0.107
RASAL3_Q86YV0_447_LCGALEPALPAQAK (UniProt Q86YV0)	0.119
RANBP3_Q9H6Z4_406_VEVITGEEAESNVLQMQCK (UniProt Q9H6Z4)	0.0311
RBM4B_Q9BQ04_31_VLECDIIK<|>RBM4_Q9BWF3_31_VLECDIIK (UniProt Q9BWF3+Q9BQ04)	-0.00323
RABEP1_Q15276_350_IPVVCALTQEESSAQLSNEEEHLDSTR (UniProt Q15276)	-0.0072

Same assay, conditions: 50 µM; THP-1; incubation time: 4 h

Target	probe-labelled cysteine peptide fold change
RAB3GAP1_Q15042_873_FVSCLLEQPEVLVTGAGR (UniProt Q15042)	0.33
RHOG_P84095_105_WHPEVCHHCPDVPILLVGTKK (UniProt P84095)	-0.278
RAI1_Q7Z5J4_899_APLICTK (UniProt Q7Z5J4)	-0.376
PTPN12_Q05209_343_SCLVEGDAK (UniProt Q05209)	-0.0495
RAD21_O60216_35_AHVFECNLESSVESIISPK (UniProt O60216)	0.111
RABGEF1_Q9UJ41_359_RDLSIEEQSECAQDFYHNVAER (UniProt Q9UJ41)	-0.0585
PSME1_Q06323_101_KKGEDEDKGPPCGPVNCNEK (UniProt Q06323)	-0.596
RANBP2_P49792_3221_ITITECGQI (UniProt P49792)	0.249
RAP1A_P62834_118_DTEDVPMILVGNKCDLEDERVVGK (UniProt P62834)	-0.364
RBM22_Q9NW64_74_TEVCQTCSK (UniProt Q9NW64)	-0.0803
RGMB_Q6NW40_226_ITIIFKAHHECTDQK (UniProt Q6NW40)	-0.619
RANBP3_Q9H6Z4_249_NESSNASEEEACEK (UniProt Q9H6Z4)	-0.572
RNPEP_Q9H4A4_85_LDSHPCLEVTAAALR (UniProt Q9H4A4)	-0.0588
RCC2_Q9P258_280_GNLYSFGCPEYGQLGHNSDGK (UniProt Q9P258)	-0.207
RFC4_P35249_180_FCLICNYVSR (UniProt P35249)	-0.0464
RPL30_P62888_52_LVILANNCPALR (UniProt P62888)	0.142
RNF14_Q9UBS8_350_LTYHGVSPCK (UniProt Q9UBS8)	0.116
RABL6_Q3YEC7_172_VPTHVPVCVLGNYR (UniProt Q3YEC7)	0.101
PSMD6_Q15008_188_VYQGLYCVAIR (UniProt Q15008)	0.231
RAB3GAP1_Q15042_783_HLLPCVIHAAVLK (UniProt Q15042)	-0.00935
RASAL3_Q86YV0_447_LCGALEPALPAQAK (UniProt Q86YV0)	0.0549
RANBP3_Q9H6Z4_406_VEVITGEEAESNVLQMQCK (UniProt Q9H6Z4)	0.26
RBM4B_Q9BQ04_31_VLECDIIK<|>RBM4_Q9BWF3_31_VLECDIIK (UniProt Q9BWF3+Q9BQ04)	-0.0431
RABEP1_Q15276_350_IPVVCALTQEESSAQLSNEEEHLDSTR (UniProt Q15276)	-0.0899
